# Compound activity: PubChem, National Center for Advancing Translational Sciences (NCATS)
# Shown are actives, neighbours in structure and some others; about 5.1% of the full set was active somewhere.
# Tau ThT inhib: tau fibrillization inhibition (ThT binding). P10636. recombinant tau K18 P301L, heparin-induced fibrillization, ThT fluorescence. Potency, µM (series often up to 57.4 µM), for inactives: top-dose activity, negative = inhibition, usual class: inhibitors. 270,000 tested, 2.1% active. AID 1460; also: potency is read from the fitted curve at half-maximal effect; nearly all actives have a fitted effect of over 55% in size
# Target sequence (P10636 561-689 P618L limits assumed): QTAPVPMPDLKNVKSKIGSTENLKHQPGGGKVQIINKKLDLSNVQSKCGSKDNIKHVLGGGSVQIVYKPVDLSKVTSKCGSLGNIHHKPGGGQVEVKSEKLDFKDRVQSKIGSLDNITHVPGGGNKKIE
#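 Tau K18 P301L fragment (15 uM unlabeled plus 0.24 uM Alexa 594-labeled) in 100 mM sodium acetate pH 7 with compound, fibrillization induced by 20 uM heparin for 6 hr at 37 C. Thioflavin T (30 uM) added, fluorescence read after 1 hr (ex 450, em 510 nm).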
# Tau fluor cs: counter-screen for tau fibril formation inhibitors; tau K18 P301L Alexa594 fluorescence, heparin fibrillization; Potency, µM (titrated, usually from 57.7 µM), for inactives: at the top dose activity change, negative = decrease; 280,000 tested, 0.93% active; AID 1463; also: potency is read from the fitted curve at half-maximal effect; nearly all actives have a fitted effect of over 55% in size
#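 Human K18 P301L tau (15 uM unlabeled plus 0.24 uM Alexa 594-labeled, final) in 100 mM sodium acetate pH 7 was mixed with compound and 20 uM heparin and incubated 6 hr at 37 C.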
# PNC assembly inh: inhibitors of perinucleolar compartment assembly; 140,000 tested, 3.1% active; PC3M PTB-GFP, PNC prevalence imaging, 16 h; hits give low values; activity change (PNC), negative = inhibition, % at 10 µM;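 active = readout at or below -70, meaning at least 70% loss of cells showing the perinucleolar compartment, a nuclear body marking cancer cells; inconclusive = readout between -30 and a set limit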;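 also: plate controls were DMSO wells for no effect and camptothecin positive control wells for full effect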
#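 Read-out is percentage of cells bearing a perinucleolar compartment, from automated 20x imaging of fixed, Hoechst-stained PC3M PTB-GFP cells. Cells were seeded 4 h, then exposed 16 h to compound (23 nl of library stock) in duplicate plates.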
# JMJD2E inh: inhibitors of human JMJD2E histone demethylase. Potency, µM (highest dose often 57.1 µM), for the others: top-dose activity change, negative = inhibition, actives largely listed as inhibitors. 230,000 tested, 1.6% active. AID 2147. B2RXH2. JMJD2E catalytic domain, FDH-coupled NADH fluorescence (FDH is formaldehyde dehydrogenase);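 also: potency is read from the fitted curve at half-maximal effect; 0% = wells with enzyme and -100% = buffer wells without enzyme; nearly all actives have a fitted effect of over 50% in size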
# Tau fibril FP: blocks human tau fibril formation measured by polarization | P10636 | K18 P301L tau heparin fibrillization, Alexa594 FP, 6 h | Potency, µM (titrated, usually from 57.7 µM), for the others: top-dose activity, negative = inhibition, usual class: inhibitors | 280,000 tested, 0.39% active; also: potency is read from the fitted curve at half-maximal effect; nearly all actives have a fitted effect of over 55% in size
#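 Heparin (20 uM) drove fibril formation of recombinant tau K18 P301L, 15 uM unlabeled with 0.24 uM Alexa 594 label, for 6 hr at 37 C in 100 mM sodium acetate pH 7. Fluorescence polarization (555/632 nm) read 1 hr after 30 uM ThT.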
# NPSR antagonist: antagonists of human neuropeptide S receptor cAMP signaling | Q6W5P4 | CHO-NPSR cells, cAMP TR-FRET, antagonist mode | Potency, µM (top dose mostly 38.3 µM), for inactives: at the highest dose activity change, negative = inhibition, actives largely listed as inhibitors | 220,000 tested, 1% active; also: potency is read from the fitted curve at half-maximal effect; nearly all actives have a fitted effect of over 50% in size
# Target sequence (Q6W5P4 whole entry, looked up): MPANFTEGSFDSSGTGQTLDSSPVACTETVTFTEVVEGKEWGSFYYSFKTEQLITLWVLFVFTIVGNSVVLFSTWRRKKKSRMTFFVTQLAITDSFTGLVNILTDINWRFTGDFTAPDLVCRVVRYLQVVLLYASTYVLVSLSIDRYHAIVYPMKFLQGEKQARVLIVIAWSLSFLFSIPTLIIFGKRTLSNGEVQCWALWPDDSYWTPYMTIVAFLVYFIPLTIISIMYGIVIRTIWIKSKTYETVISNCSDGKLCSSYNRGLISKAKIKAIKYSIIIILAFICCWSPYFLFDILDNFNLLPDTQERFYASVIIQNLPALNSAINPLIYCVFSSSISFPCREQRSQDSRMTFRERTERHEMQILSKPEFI
# Numbers without * were called inactive; ? = inconclusive; / = no result shown; [ ] = remark or other dose. Unless noted, calls follow the shape of the dose curve; as a rule, active = well fitted curve in the direction sought with a large enough effect; inconclusive = small, poorly fitted or top-dose-only effect, or another doubt; inactive = no such curve, though single readings can be large; an effect the other way counts as inactive or inconclusive. Unless noted, % is scaled to controls: 0 for no effect and ±100 for the full control effect.
SMILES,Tau ThT inhib,Tau fluor cs,PNC assembly inh,JMJD2E inh,Tau fibril FP,NPSR antagonist
COc1cccc(CNC(=O)Cn2cc3c(n2)-c2c(oc(C(=O)N4CCOCC4)c2C)CC3)c1,-2.8%,-4.0%,/,/,-3.7%,/
COC(=O)c1[nH]c2c(c1C)C(=O)CC(c1cccs1)C2 (stereo unspecified),2.4%,0.3%,-85.5*,-1.8%,-1.0%,5.0%[46.1 µM]
CC1=C(C#N)C2(O)C(=O)c3ccccc3C2(O)N1 (stereo unspecified),-16.2%,-1.4%,/,8.2%,-6.9%,4.8%
O=[N+]([O-])c1ccc(N2N=C(c3ccco3)CC2c2ccccc2)cc1 (stereo unspecified),8.91µM*,?,91.4,-4.4%,?,-10.9%[46.1 µM]
Cc1sc(-n2c(C)ccc2C)c(C#N)c1C,-19.2%,4.8%,16.8,4.7%,-0.7%,-23.2%[46.1 µM]
Cc1cc(-c2csc(N)n2)c(C)n1C,31.6µM*,?,?,-16.0%,?,-19.8%[46.1 µM]
O=C(N/N=C/c1cccnc1)c1cccc(S(=O)(=O)Nc2cccc(Cl)c2)c1,-4.0%,-4.2%,/,-10.4%,8.6%,-3.3%
CCOCCCNC(=O)C(c1ccc(C)cc1)N(Cc1ccc2c(c1)OCO2)C(=O)CNC(C)=O (stereo unspecified),-2.8%,-2.8%,-100.0*,-1.5%,-0.5%,-10.4%[46.1 µM]
COc1ccc(/C=N/OCC(=O)N=Nc2c(O)[nH]c3ccc(Br)cc23)cc1,5.01µM*,?,/,5.3%,?,-8.5%
Cc1nn(-c2ccccc2)c(C)c1/C=N\N1CCN(c2ccc(Cl)cc2)CC1,8.91µM*,?,-14.3,2.5%,-7.6%,-10.3%[46.1 µM]
O=C1C2=C(S[C@@H]3O[C@H](CO)[C@@H](O)[C@H](O)[C@H]3O2)C(=O)c2ccccc21,?,-14.7%,/,3.7%,?,/
Cc1ccc(NC(=O)/C=C/c2ccc([N+](=O)[O-])s2)cc1,?,-21.1%,-17.0,-9.4%,-9.1%,-3.3%
O=c1cc(-c2ccc([N+](=O)[O-])cc2)nc2cc(-c3ccc(F)cc3)[nH]n12,10µM*,?,?,5.3%,13.2%,-19.3%
COc1ccc(-n2c(SCC(=O)Nc3nccs3)nnc2-c2ccoc2C)cc1,-8.5%,-11.5%,-6.8,-2.4%,-8.9%,-12.5%[46.1 µM]
Cc1c(NC(=O)c2ccc(Cl)cc2)cc(C(C)C)c(O)c1S(=O)(=O)c1ccccc1,-6.1%,-27.7%,/,/,?,/
COc1ccc(Cl)cc1NC(=O)C1CCCN(S(=O)(=O)c2ccc3c(c2)CCCC(=O)N3)C1 (stereo unspecified),-12.5%,-19.9%,/,/,3.8%,/
CN(C)c1ccc(NC(=O)C(=O)C2C(=O)Nc3ccccc32)cc1 (stereo unspecified),14.1µM*,-21.3%,/,-19.1%,6.4%,6.3%
Cc1cccc(-n2c(C)cc(/C=C3/C(=N)N4C(c5ccccc5)=CSC4=NC3=O)c2C)c1,-5.3%,-2.5%,5.5,14.8%,-4.1%,9.2%
Cc1ccc(S(=O)(=O)NN2C(=O)/C(=C/c3cccn3C)SC2=S)cc1,10µM*,-10.3%,38.7,8.1%,-3.6%,-18.7%
Cc1ccc(Cl)cc1NC(=O)C1CCN(S(=O)(=O)c2cccc3nonc23)CC1,-2.0%,-9.8%,/,/,-5.1%,/
Cc1ccsc1/C=N/Nc1nc2ccccc2s1,8.0%,-1.7%,29.7,-3.9%,?,-21.6%
Cc1cc(=O)c2ccccc2n1CC(=O)NCc1ccccc1,4.4%,4.7%,-95.9*,2.4%,-2.9%,22.6%
COc1ccc(-c2cc(C(=O)OCC(=O)Nc3ccc4c(c3)OCO4)c3ccccc3n2)cc1,?,8.91µM*[quencher],-15.0,?,-13.0%,-10.8%
COc1cc(/C=C/c2ccc3c(Br)cc(Br)c(O)c3n2)ccc1O,3.55µM*,5.01µM*[quencher],/,?,1.1%,35.6%
CCC(=O)Oc1c(Sc2ccc(Cl)cc2)c(C)nn1-c1ccccc1,22.4µM*,-29.6%,/,/,?,/
SMILES,Tau ThT inhib,Tau fluor cs,PNC assembly inh,JMJD2E inh,Tau fibril FP,NPSR antagonist
O=C(c1ccc(S(=O)(=O)c2ccccc2Cl)c([N+](=O)[O-])c1)N1CCCCCC1,-12.6%,-23.4%,-105.4*,-4.6%,3.4%,9.4%
COc1ccc2c(c1)OC/C(=C\c1ccc(OC)c(O)c1)C2=O,4.47µM*,?,/,20µM*,-4.7%,/
CCCC1=NN2C(=N)/C(=C\c3cc(C)n(-c4cccc(C)c4)c3C)C(=O)N=C2S1,-14.0%,1.9%,9.5,8.91µM*,-3.3%,-54.6%
N=c1c2c(-c3ccccc3)c(-c3ccccc3)n(Cc3ccco3)c2ncn1Cc1ccccc1,?,-5.7%,-5.5,5.2%,4.0%,10µM*
O=C(Nc1ccc(O)c2c(=O)cc(-c3ccccc3Cl)oc12)c1cccc(Cl)c1,-8.4%,-14.6%,-80.0*,3.1%,?,-8.2%
Cc1cccc(Cn2c(SCCN3CCOCC3)nc3c2c(=O)n(C)c(=O)n3C)c1,1.2%,-3.0%,-1.2,2.6%,-0.1%,?
COc1ccccc1Nc1nc(-c2ccc3c(c2)NC(=O)CO3)cs1,14.1µM*,11.2µM*[quencher],/,-11.4%,5.7%,-3.5%
O=C1CC(SC(=Nc2ccccc2)Nc2ccccc2)C(=O)N1c1ccc(Cl)c(Cl)c1 (stereo unspecified),11.0%,?,43.7,-9.7%,7.94µM*,-55.5%
COCCNC(=O)c1c[nH]c2ccc(S(=O)(=O)N3CCc4ccccc43)cc2c1=O,-0.5%,?,/,7.5%,?,-39.8%
CCc1nn2c(-c3ccco3)ccnc2c1-c1ccccc1,?,-22.9%,/,/,-12.3%,/
N=c1c2c(-c3ccccc3)c(-c3ccccc3)n(Cc3ccco3)c2ncn1CCCN1CCOCC1,-7.4%,5.9%,/,4.7%,0.9%,?
O=c1[nH]c(-[n+]2ccccc2)c(/C=N/NC([S-])=Nc2ccccc2)s1,28.2µM*,-22.8%,/,-29.1%,?,14.8%
CCOC(=O)c1ccoc1CSCc1ccc(C(=O)OC)o1,25.1µM*,-27.7%,?,-12.8%,?,-10.2%[46.1 µM]
CC1CCC2C(=O)N3CCCC3C(=O)N2C1c1ccc(Br)cc1 (stereo unspecified),-9.7%[11.5 µM],-10.6%[11.6 µM],/,/,1.9%[11.6 µM],/
CC1=CC(=Nc2c(C)n(C)n(-c3ccccc3)c2=O)C=C(C)C1=O,11.2µM*,?,?,-38.8%,?,-34.9%
O=C1OC(/C=C/c2ccccc2)=NC/1=C\c1cccnc1,-0.7%,1.7%,/,15.5%,2.6%,-5.4%
COc1cc(OC)cc(C(=O)Nc2ccc3nc4c(c(Nc5ccc(OC)c(OC)c5)c3c2)CCCC4)c1,31.6µM*,17.8µM*[quencher],/,/,?,/
CC1=CC(C)(C)n2c(O)c(N=N)c3c(C)c(C)cc1c32,25.1µM*,?,/,?,-15.1%,-42.4%
Cc1cc2nc(SCC(=O)Nc3nonc3C)c3c(c2cc1C)CCCC3,-3.3%,-4.5%,48.0,-2.4%,-7.3%,7.94µM*
COc1cccc2c1ncc1c(-c3ccc(C)cc3)nn(-c3cccc([N+](=O)[O-])c3)c12,?,-6.2%,/,/,4.1%,/
CSCCC1C(=O)OC2(C)CC(C)(C)NC(=S)N12 (stereo unspecified),-4.9%,3.2%,-100.0*,-1.3%,3.3%,2.7%[46.1 µM]
Cc1ccc(C(=O)O)cc1N=Cc1cc(Br)cc(Br)c1O,14.1µM*,-9.6%,19.7,?,-20.9%,-30.7%
O=C(NCCc1ccc(Cl)cc1)c1ccc2c(c1)N(Cc1ccccc1)C(=O)CS2,-3.3%,?,/,/,-4.8%,/
Cc1ccc(/C=N/NC(=O)c2cc(C3CC3)nc3ccccc23)o1,-2.4%,3.4%,-108.4*,?,2.1%,14.0%
